# Compound activity as filed in PubChem BioAssay.
# In the library only some 6.1% were active in any assay of this set; here they are far more common.
# GBA activity: modulators of human glucocerebrosidase; P04062; AID 360; Potency, µM; purified enzyme, resorufin glucoside fluorescence (screen aimed at inhibitors), 20 min; 48,000 tested, 1.1% active; in the data active = potency below about 15 µM; inconclusive = mostly about 16 µM to 33 µM;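 note: the screen sought inhibitors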
#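 Wild-type enzyme at 0.2 nM final in 50mM citric acid/KH2PO4, 10mM sodium taurocholate, 0.01% tween-20, pH 5.9, with resorufin beta-D-glucopyranoside at 30 uM final. Compounds titrated, 20 min at RT, red fluorescence read; AC50 from titration.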
# ERK AVP block: blocks ERK signaling stimulated by vasopressin | HEK293-V1b, vasopressin-stimulated pERK AlphaScreen | Potency, µM (doses to about 57.5 µM), hits mostly inhibitors | 72,000 tested, 0.99% active | AID 995; note: nearly all actives have a fitted effect of over 55% in size
#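 Phosphorylated ERK1/2 detected via AlphaScreen bead proximity in lysates of V1b-expressing HEK293 cells given 25 nM vasopressin for 5 min after 30 min compound exposure (37 °C). AC50 from Hill equation; basal DMSO 0%, vasopressin 100%.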
# Bst PK mod: pyruvate kinase (B. stearothermophilus) modulation | AID 361 | purified pyruvate kinase, luminescence ATP production; ribose 5-phosphate activator present at AC10 | Potency, µM | 51,000 tested, 1.2% active; in the data active = potency below about 11 µM; inconclusive = mostly about 12 µM to 25 µM;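 the screen sought inhibitors and activators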
# FLuc inh: firefly luciferase inhibition; AID 411; 72,000 tested, 2.2% active; Potency, µM (series often up to 57.1 µM), usual class: inhibitors; P08659; purified firefly luciferase, luminescence, 8 min; note: nearly all actives have a fitted effect of over 40% in size
# Target sequence (P08659 whole entry, looked up): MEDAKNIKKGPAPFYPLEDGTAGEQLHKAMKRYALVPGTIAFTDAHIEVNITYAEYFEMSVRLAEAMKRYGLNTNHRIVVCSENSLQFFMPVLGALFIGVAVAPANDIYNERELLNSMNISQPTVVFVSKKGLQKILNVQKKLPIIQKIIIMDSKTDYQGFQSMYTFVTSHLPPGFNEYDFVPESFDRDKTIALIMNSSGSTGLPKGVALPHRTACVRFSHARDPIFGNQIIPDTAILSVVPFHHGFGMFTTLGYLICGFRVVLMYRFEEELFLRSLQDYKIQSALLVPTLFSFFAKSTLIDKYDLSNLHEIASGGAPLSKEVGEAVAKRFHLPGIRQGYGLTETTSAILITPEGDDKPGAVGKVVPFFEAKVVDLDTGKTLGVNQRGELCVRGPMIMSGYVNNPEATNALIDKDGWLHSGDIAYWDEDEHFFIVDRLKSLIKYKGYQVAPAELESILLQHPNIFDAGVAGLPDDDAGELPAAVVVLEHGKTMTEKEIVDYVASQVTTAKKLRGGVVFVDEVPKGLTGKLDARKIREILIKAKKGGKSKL
#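 qHTS concentration-response profiling: light output of P. pyralis luciferase with luciferin and 10 uM ATP, imidazole buffer pH 7.2. Read by luminescence after 8-min room-temperature incubation.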
# TSHR ag: TSH receptor (human) agonism. Potency, µM (doses to about 57.1 µM), usual class: activators. HEK293-CNG-TSHR cells (CNG channel as cAMP sensor), membrane potential dye, cAMP. 73,000 tested, 0.48% active; active = well fitted activation curve with a large enough effect in the main read-out, with a control signal flat, not every such curve was filed as active; inconclusive = small, poorly fitted or top-dose-only effect, or a change in a side signal; inactive = no such curve, though single readings can be large or run the other way; reference of the percent scale not stated here;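 note: the control signal comes from parental cells without the receptor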
#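 cAMP rise detected as CNG-channel membrane depolarization by fluorescent dye (emission 590 nm), 30 min after compound, following 60 min dye loading containing 100 uM RO 20-1724 at room temperature. Cells: TSHR/CNG HEK 293, with parental CNG HEK 293 as control.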
# HEK293 cAMP ctrl: counter-screen for TSHR agonists: cAMP increase in parental HEK293 | AID 938 | 73,000 tested, 2.5% active | parental HEK293 CNG cAMP sensor, membrane potential fluorescence | Potency, µM (titrated, usually from 57.1 µM), usual class: activators; note: nearly all actives have a fitted effect of over 55% in size
#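 Parental HEK 293 cells stably expressing a cAMP-gated CNG channel were loaded with membrane potential dye containing 100 uM RO 20-1724 for 60 min. Compound added for 30 min; depolarization read as fluorescence intensity at 590 nm.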
# Numbers stand for hits; i = inactive; ? = inconclusive; nt = no result shown; [ ] = another dose, or the depositor's remark. Unless noted, calls come from the whole dose curve; as a rule, active = well fitted curve in the direction sought with a large enough effect; inconclusive = small, poorly fitted or top-dose-only effect, or another doubt; inactive = no such curve, though single readings can be large; an effect the other way counts as inactive or inconclusive.
SMILES,GBA activity,ERK AVP block,Bst PK mod,FLuc inh,TSHR ag,HEK293 cAMP ctrl
C/C=C/OC(=O)NC(c1cccc(C)c1)[C@@]1(C(=O)OCC)CCCC1=O (stereo not given in full),nt,i[11.5 µM],nt,nt,i[11.4 µM],i[11.4 µM]
Cn1c(N2CCOCC2)nc(-c2ccccc2)c1-c1ccccc1,8.6,i,i,i,nt,i
COc1ccc(N2CCN(Cc3nc4c(c(=O)n(C)c(=O)n4C)n3Cc3ccccc3C)CC2)cc1,nt,nt,nt,i,10µM,i
COCCn1c(SCc2csc(-c3ccccc3)n2)nc2ccccc21,i,25µM,i,i,?,32µM
Nc1nncn1C(=O)c1c(Cl)cccc1Cl,i,i,?,i,nt,i
c1ccc2sc(-c3ccc4c(c3)OCO4)nc2c1,nt,i,nt,1.58µM,i,i
COc1ccc(-c2csc(N3CCC(C(N)=O)(N4CCCCC4)CC3)n2)cc1,i,25µM,i,i,i,i
Nc1nc(SCc2ccc([N+](=O)[O-])cc2)c2ncn([C@@H]3O[C@@H](CO)[C@@H](O)[C@H]3O)c2n1,nt,i,nt,i,i,i
CCn1c(SCC(=O)N2CCCC2)nnc1-c1ccc(S(=O)(=O)N2CCCCCC2)cc1,i,i,i,i,i,i
Cc1oc(-c2cccc(Cl)c2)nc1CN1CCCC(C(=O)NCc2ccco2)C1 (stereo not given),nt,i,i,i,i[11.4 µM],i
CCN1C(=O)[C@H]2[C@H]3[C@H](O)[C@H](O)C/C(=N/NC(=O)OCc4ccccc4)[C@@H]3CC[C@@H]2C1=O,nt,i[11.5 µM],nt,i[11.4 µM],i[11.4 µM],i[11.4 µM]
O=C(O)/C=C1\CCCc2ccccc2[C@H]1O,nt,i,nt,i,i,i
CN1CCN(CCCN)CC1,nt,i[11.5 µM],nt,i[11.4 µM],i[11.4 µM],i[11.4 µM]
C[N+]1(C)C[C@@H](O)C[C@@H]1C(=O)[O-],nt,i,nt,i,i,i
O=C(N/N=C1/C[C@@H](O)[C@@H](O)[C@@H]2[C@H]3C(=O)N(c4ccc(F)cc4F)C(=O)[C@@H]3CC[C@H]12)OCc1ccccc1,nt,i[11.5 µM],nt,i[11.4 µM],i[11.4 µM],i[11.4 µM]
C=CCn1cnc2c(c1=O)c1nc3ccccc3nc1n2/N=C/c1cc(OC)c(OC)c(OC)c1,i,i,i,i,i,i
O=C(Nc1cccnc1)c1ccc(COCC(F)(F)F)cc1,5.1,i,i,i,i,i
CC(C)C(OC(=O)c1ccco1)C(=O)NCc1ccccc1 (stereo not given),i,i,i,i,?,25µM
O=C(CSc1nnc(Cc2cccs2)n1C1CCCCC1)N1CCCc2ccccc21,nt,i,i,i,?,13µM
COc1ccc(OC)c(N=c2oc3cc(O)ccc3cc2C(N)=O)c1,i,?,i,13µM,i,i
O=C(/C=C/c1ccc(O)cc1)c1ccccc1O,nt,4µM,nt,nt,nt,nt
O=C(Nc1cccc(-c2cnc3ccccc3n2)c1)c1ccco1,i,?,?,i,i,i
Cc1cc(C)c2c(CN3CCN(CCO)CC3)cc(=O)oc2c1,5.5,i,i,i,i,i
Nc1cc2c(nc3c4ccccc4c(N)cc3[n+]2-c2cccc3ccccc23)c2ccccc12 (tested in a mixture with another compound),nt,?,nt,i[11.4 µM],i[11.4 µM],i[11.4 µM]
O=C(COC(=O)c1ccccn1)c1ccc(Br)cc1,nt,i,nt,10µM,i[11.4 µM],i[11.4 µM]
SMILES,GBA activity,ERK AVP block,Bst PK mod,FLuc inh,TSHR ag,HEK293 cAMP ctrl
O=C(Nc1ccc2oc(-c3ccncc3)nc2c1)c1cccs1,i,?,3.6,i,i,i
O=C(Nc1cccc2cccnc12)c1cccnc1,i,i,9.7,i,i,i
CCCCCC(=O)c1cc(CC(C(=O)OC)C(=O)OC)cc2cc(OC)c(OC)cc12,nt,i[11.5 µM],nt,nt,i[11.4 µM],i[11.4 µM]
Cc1ccc(S(=O)(=O)Nc2ccc(C(=O)Nc3cc(C)on3)cc2)cc1,0.16,i,i,i,i,i
C=CCn1c(COc2cccc(C)c2)nnc1SCC(=O)NC(=O)NCc1ccco1,i,i,i,i,i,i
CCn1c(/C=N/n2cnnc2)nc2ccccc21,nt,i,nt,i,i,i
O=C(CN1C(=O)COc2ccccc21)N(Cc1cccnc1)Cc1ccccc1F,nt,i,i,i,?,10µM
COc1ccc(C(=O)N2CCC3(CCN(Cc4cc(C(F)(F)F)cc(C(F)(F)F)c4)CC3)CC2)cc1,nt,i,nt,i[11.4 µM],i,i
CN(C)C(=O)c1ccc(-c2nc(Nc3ccc(F)cc3)c3ccccc3n2)cc1,nt,?,nt,i[2.29 µM],32µM,i
Cn1nc(-c2ccc(N3CCOCC3)c(NC(=O)COc3ccccc3)c2)c2ccccc2c1=O,nt,i,i,i,10µM,i
O=C(C1CCN(S(=O)(=O)c2cccc3cccnc23)CC1)N1CCc2ccccc21,i,i,9.7,i,i,i
COc1cccc(C(=O)/C=C/Nc2cc(C)ccc2O)c1,i,?,5.6,7.9µM,i,i
NNS(=O)(=O)c1cc(C(=O)O)cc(C(=O)O)c1,nt,i[11.5 µM],nt,i[11.4 µM],i[11.4 µM],i[11.4 µM]
NC[C@@H](O)CSCc1ccc(Cl)cc1,nt,i[11.5 µM],nt,i[11.4 µM],i[11.4 µM],i[11.4 µM]
O=C(Nc1ccc2c(c1)OCCO2)NC12CC3CC(CC(C3)C1)C2,nt,i,nt,12.6µM,i,i
Cc1ccc(-c2nc3cc(NC(=O)C(C)C)ccc3o2)cc1C,i,?,1.7,2µM,i,i
O=C(CCCCCn1c(=S)[nH]c2cc3c(cc2c1=O)OCO3)N1CCN(C2CCCCC2)CC1,0.9,i,i,i,i,i
Cn1c(NCc2ccco2)nc2c1c(=O)n(Cc1ccc(Cl)c(Cl)c1)c(=O)n2C,nt,nt,1.87,i,nt,nt
CCOC(=O)c1oc2ccc(Br)cc2c1CSc1nnc(C)s1,i,i,i,i,?,31.6µM
O=C(/C=C/c1ccc(O)cc1)c1cccs1,nt,16µM,nt,nt,nt,nt
CCCN1C(=O)/C(=C2\SC(N3CCCCC3)=NC2=O)c2ccccc21,nt,?,?,16µM,i,i
CCNc1ncc2nc(CCc3ccccc3)c(=O)n(CCOC)c2n1,nt,i,nt,i[11.4 µM],i,i
C=C[C@@H]1CN2CC[C@@H]1C[C@@H]2[C@@H](O)c1ccnc2ccc(OC)cc12,nt,i,nt,nt,nt,nt
CN(c1ccc(O)cc1)c1nc(-c2ccccc2)cs1,i,i,?,13µM,?,i
CCOC(=O)N/N=C1/C[C@@H](O)[C@@H](O)[C@@H]2[C@H]3C(=O)N(c4ccc(F)cc4F)C(=O)[C@@H]3CC[C@H]12,nt,i[11.5 µM],nt,i[11.4 µM],i[11.4 µM],i[11.4 µM]
O=C(Nc1sc2c(c1C(=O)O)CCCCC2)c1ccco1,nt,i,nt,20µM,i,i
N#Cc1c(/N=C/c2ccco2)sc2c1CCCCC2,i,?,0.523,0.794µM,i,i
Cc1oc(-c2ccc(F)cc2)cc1-c1nn2c(-c3ccoc3C)nnc2s1,i,?,nt,i,?,16µM
Cn1nc(-c2ccc(N3CCCCC3)c(NC(=O)c3ccco3)c2)c2ccccc2c1=O,i,i,i,i,?,?
